# Assay outcomes deposited in PubChem BioAssay by National Center for Advancing Translational Sciences (NCATS).
# A selection: hits, their analogues and other compounds. The true share with any hit is near 11%.
# IL1B secr inh: blocks inflammasome-driven IL-1 beta release; activity change, % at 57.5 µM; AID 743279; 360,000 compounds, 4.7% hits; THP-1 LPS/ATP IL-1B secretion, AlphaLISA, 16 h; stronger effect = lower value; in the data active = activity change below about -50%; inconclusive = mostly about -30% to -49%
#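 Secreted IL-1B measured by AlphaLISA bead assay after 16 h compound exposure of THP-1 cells; compounds (final up to 57.5 uM) added 1 h before LPS (250 ng/mL) and ATP (1.25 mM) stimulation; lower signal means less secretion.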
# MCF10A rereplic: inducers of DNA re-replication in MCF 10A breast cells | MCF 10A DNA re-replication, Hoechst nuclear intensity, 48 h | Potency, µM (top dose mostly 46.1 µM), actives largely listed as activators | 350,000 compounds, 2.9% hits; also: nearly all actives have a fitted effect of over 50% in size
# Gal4-VP16 FLuc: Gal4-VP16 reporter inhibition counter-screen. Drosophila S2 Gal4-VP16 UAS-luciferase, luminescence, 20 h. Potency, µM (top dose mostly 53.6 µM), most hits filed as inhibitors. 310,000 compounds, 3.5% hits. AID 2546;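 also: Gal4-VP16 expression switched on by copper sulfate through the metallothionein promoter; nearly all actives have a fitted effect of over 50% in size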
# SW480 rerep: DNA re-replication induction in SW480 cells; SW480 DNA re-replication, Hoechst DNA content imaging, 48 h; Potency, µM (top dose mostly 46.1 µM), actives largely listed as activators; 340,000 compounds, 1.8% hits; AID 624297; also: nearly all actives have a fitted effect of over 55% in size
#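 Readout is total intensity of Hoechst-stained nuclei, excited at 405 nm and collected at 500-530 nm. Compound treatment lasted 48 hr at 37 C in 5% CO2 before staining.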
# RORg inh: blocks mouse ROR gamma transcriptional activity. 310,000 compounds, 5.4% hits. Drosophila S2 Gal4-RORgamma UAS-luciferase reporter, 20 h. Potency, µM (highest dose often 53.6 µM), hits mostly inhibitors. P51450; also: nearly all actives have a fitted effect of over 60% in size
# Target sequence (P51450 whole entry, looked up, the tested form may be a part): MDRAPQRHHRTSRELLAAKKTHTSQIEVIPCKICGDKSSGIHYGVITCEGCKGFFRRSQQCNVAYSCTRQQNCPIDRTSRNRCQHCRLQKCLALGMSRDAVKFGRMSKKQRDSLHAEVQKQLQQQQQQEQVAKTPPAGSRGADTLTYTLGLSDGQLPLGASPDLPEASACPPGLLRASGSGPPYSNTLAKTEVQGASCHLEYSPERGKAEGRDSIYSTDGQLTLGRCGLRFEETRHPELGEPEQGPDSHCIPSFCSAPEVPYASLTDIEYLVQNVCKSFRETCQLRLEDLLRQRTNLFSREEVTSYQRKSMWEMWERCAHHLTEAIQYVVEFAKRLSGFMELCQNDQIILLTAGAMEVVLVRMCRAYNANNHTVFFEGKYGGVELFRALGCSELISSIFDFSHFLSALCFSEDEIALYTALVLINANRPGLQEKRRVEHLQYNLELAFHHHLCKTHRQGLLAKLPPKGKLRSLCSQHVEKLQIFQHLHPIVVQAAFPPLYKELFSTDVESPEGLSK
#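 In this cell-based reporter format, copper sulfate (700 uM final) drives Gal4–ROR gamma fusion expression from a metallothionein promoter in Drosophila Schneider cells; compounds preincubated 1 hr, reporter read after 20 hr at ambient temperature.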
# Hits are given with their value; n = inactive; u = inconclusive; x = no result shown; ! = a repeat was not active; [ ] = remark or other dose. Unless noted, calls follow the shape of the dose curve; as a rule, active = well fitted curve in the direction sought with a large enough effect; inconclusive = small, poorly fitted or top-dose-only effect, or another doubt; inactive = no such curve, though single readings can be large; an effect the other way counts as inactive or inconclusive.
SMILES,IL1B secr inh,MCF10A rereplic,Gal4-VP16 FLuc,SW480 rerep,RORg inh
C[C@]1(C(=O)NCC2CC2)C=C[C@@H](Cc2ccccc2)N1C(=O)c1ccccc1,x,x,n,x,n
C/C(=N\NC(=O)COc1ccc(C(C)(C)C)cc1)c1ccc(N2CCOCC2)cc1,n,9.2µM,u,n,u
CCN(CC)C(=O)CSc1nc2c(sc(=S)n2CC)c(=O)n1-c1ccccc1,n,n,n,n,n
Cc1noc(C)c1COc1ccccc1C(=O)NCCc1ccccc1,n,n,x,n,x
O=[N+]([O-])c1cc(/C=N/N/C(=N/c2ccccn2)c2ccccn2)ccc1O,n,u,4.47µM,u,1.41µM
CC(C)C[C@@H]1COc2cc(N(C)CCO)ccc2S(=O)(=O)N1,n,x,x,x,x
CC(C)(C)c1ccc(C(O)c2ncc(-c3ccccc3F)[nH]2)cc1 (configuration not stated),n,x,x,x,x
Cc1cc(C)nc(N/N=C/c2sccc2C)n1,n,n,n,n,u
C=CCn1ccc2c([N+](=O)[O-])cccc2c1=O,n,n,n,n,n
Cn1c(Cn2nnc(-c3ccccc3)n2)nnc1SCc1ccccc1Cl,n,n,11µM,n,n
Cc1nc2ccccc2n1C1CCN(CC(=O)Nc2ccccc2Br)CC1,-51.2,u,u,u,n
COCCn1c(SCC(=O)Nc2ccccc2OC)nnc1-c1ccco1,n,n,n,n,n
CC1Cc2ccccc2N1C(=O)C1CCN(S(=O)(=O)c2cccs2)CC1 (configuration not stated),-66.8,n,n,u,n
C[C@@H]1CCCCO[C@H](CN(C)C(=O)Cc2ccccc2)[C@H](C)CN([C@@H](C)CO)C(=O)c2cc(NC(=O)Nc3ccc(F)cc3)ccc2O1,n,x,x,x,x
CCN1CCN(C(=O)c2cc(S(=O)(=O)N3CCCCC3)ccc2Cl)CC1,n,n,n,n,n
CCC(CC)c1nnc(NC(=O)c2ccc(S(=O)(=O)N3CCc4ccccc4C3)cc2)s1,n,u,n,n,n
Brc1cccc(-c2nnco2)c1,n,n,u,n,20µM
COC(=O)c1ccccc1S(=O)(=O)Oc1ccc(-c2ccc(C(=O)O)cc2)cc1,-99.2,n,n,n,n
O=C(Nc1nnc(-c2ccco2)o1)C1CCCCC1,n,n,u,n,u
Cc1ccc(C(=O)N2CCN(S(=O)(=O)c3sc(C(=O)O)c(C)c3C(=O)O)CC2)s1,n,n,x,n,x
CCCCCCSc1cccc(-c2nc3ccc(C)cn3c2NC2CCCCC2)c1,n,n,x,n,x
CN(C)CCNC(=O)c1ccccc1-c1ccccc1,n,n,n,n,n
CCOC(=O)N1CCN(C(=O)c2ccc3c(=O)n(-c4ccccc4F)c(=S)[nH]c3c2)CC1,n,n,n,n,n
CN1CCN(Cc2nc3ccccc3c(=O)n2Cc2nc(-c3ccc([N+](=O)[O-])cc3)cs2)CC1,-97.3,u,17.8µM,u,7.94µM
S=c1nc(C2CCCCC2)n(-c2ccccc2)[nH]1,n,u,n,n,2.8µM
CCCc1ccc(-c2cc(C(=O)NC3=NCCS3)c3ccccc3n2)cc1,-53,u,1.6µM,n,1.8µM
